According to paper PMC5540273 (PLoS ONE, 2017):

How the values were obtained:
Conditions in all cases: concentration: 1 μM,replicates: in singlicate; n = 1
NIM1 = tested on: T1, NIM1
T1 construct: gene MGC42105

NLK = tested on: NLK
OSR1 = tested on: T2, OSR1
T2 construct: gene OXSR1

PAK1 = tested on: PAK1
PAK2 = tested on: PAK2
PAK3 = tested on: PAK3
PAK4 = tested on: PAK4
PAK6 = tested on: PAK6
PAK7 = tested on: PAK7
PCTK1 = tested on: T3, PCTK1
T3 construct: gene CDK16
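Further: KINOMEscan kinase panel screen.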

Row | SMILES | %Inh (NIM1) | %Inh (NLK) | %Inh (OSR1) | %Inh (PAK1) | %Inh (PAK2) | %Inh (PAK3) | %Inh (PAK4) | %Inh (PAK6) | %Inh (PAK7) | %Inh (PCTK1)
1 | O=C(Nc1ccccc1)c1cccc(Oc2ccc3nccn3n2)c1 | 1% | 0% | 0% | 0% | 0% | 5% | 0% | 9% | 0% | 0%
2 | COc1cc(Nc2nccc(N3CCC(NC(=O)c4cccc(C#N)c4)C3)n2)cc(OC)c1OC (stereo not shown) [GSK1379751] | 16% | 7% | 2% | 2% | 0% | 0% | 0% | 0% | 1% | 0%
3 | Cc1n[nH]c2cc(Nc3ccnc(Nc4cccc(CN5CCOCC5)c4)n3)ccc12 [GW682569] | 22% | 18% | 0% | 0% | 0% | 0% | 2% | 1% | 20% | 0%
4 | Cn1ccc2ncnc(Oc3ccc(NC(=O)Nc4cc(C(C)(C)C)on4)c(Cl)c3)c21 | 0% | 67% | 20% | 20% | 23% | 46% | 8% | 1% | 0% | 27%
5 | CS(=O)c1ccc(-c2coc3ccc(-c4n[nH]c(=O)o4)cc23)cc1 (stereo not shown) | 7% | 11% | 83% | 0% | 36% | 18% | 4% | 5% | 19% | 14%
6 | Cc1ccc(C(=O)Nc2ccc(Oc3ccc4nc(NC(=O)C5CC5)cn4c3)c(F)c2)c(=O)n1-c1ccccc1 | 0% | 7% | 0% | 0% | 2% | 12% | 0% | 8% | 0% | 0%
7 | Cc1ccn2nc(-c3ccc(F)cc3)c(-c3ccncc3)c2c1.Cl [GW457859] | 20% | 79% | 0% | 0% | 0% | 0% | 0% | 0% | 21% | 0%
8 | CC(C)S(=O)(=O)N1CCN(Cc2ccc3c(c2)nc(NC(=O)c2ccsc2)n3C[C@H](O)c2ccccc2)CC1 [GW635815] | 20% | 0% | 10% | 22% | 27% | 15% | 44% | 9% | 35% | 0%
9 | O=C(Nc1cccc(Oc2ccc3nccn3n2)c1)Nc1cccc(C(F)(F)F)c1 | 14% | 19% | 0% | 0% | 0% | 0% | 0% | 5% | 0% | 0%
10 | NC(=O)c1ccc(-c2cc3ncnc(SCC(=O)O)c3s2)cc1 | 0% | 0% | 0% | 0% | 0% | 0% | 0% | 0% | 0% | 0%
11 | Cl.c1ccc(Oc2ccc(Nc3ccnc4cc(-c5ccc(CN6CCNCC6)o5)ccc34)cc2)nc1 [GW567142] | 0% | 15% | 0% | 7% | 0% | 0% | 0% | 0% | 0% | 1%
12 | CNC(=O)c1ccccc1Nc1nc(Nc2cccc(CS(C)(=O)=O)c2)ncc1C.O=CO [GSK1520489] | 97.4% | 39% | 28% | 64% | 52% | 97.8% | 55% | 79% | 85% | 6%
13 | CN(c1ccccc1CNc1nc(Nc2ccc3c(c2)CC(=O)N3)ncc1C(F)(F)F)S(C)(=O)=O | 0% | 0% | 0% | 0% | 0% | 68% | 2% | 0% | 11% | 28%
14 | CN(c1cccc(CNc2nc(Nc3ccc4c(c3)CC(=O)N4)ncc2C(F)(F)F)c1)S(C)(=O)=O | 0% | 8% | 0% | 15% | 42% | 0% | 11% | 14% | 13% | 0%
15 | Cc1nnc(-c2ccc3occ(-c4ccc(S(C)=O)cc4)c3n2)o1 (stereo not shown) | 0% | 55% | 0% | 4% | 0% | 0% | 0% | 3% | 0% | 0%
16 | CC(C(=O)NC1CCN(c2ccnc(Nc3ccc(F)cc3)n2)C1)c1ccc(Cl)cc1 (stereo not shown) [GSK1379713] | 17% | 0% | 5% | 5% | 2% | 0% | 0% | 0% | 0% | 3%
17 | CCCC(=O)Nc1n[nH]c2ncccc12 [SB-601436] | 0% | 0% | 0% | 0% | 17% | 0% | 0% | 0% | 0% | 0%
18 | CC(=O)Nc1nc2cnc(Nc3cc(NC(=O)c4cccc(CC(C)(C)C#N)c4)ccc3C)nc2s1 | 23% | 1% | 41% | 25% | 25% | 28% | 8% | 21% | 2% | 25%
19 | COC(=O)c1cccc(NC(=O)NC2CCN(c3ccnc(Nc4cc(OC)c(OC)c(OC)c4)n3)C2)c1 (stereo not shown) [GSK1379767] | 40% | 32% | 0% | 10% | 0% | 18% | 5% | 0% | 18% | 0%

Row | SMILES | %Inh (NIM1) | %Inh (NLK) | %Inh (OSR1) | %Inh (PAK1) | %Inh (PAK2) | %Inh (PAK3) | %Inh (PAK4) | %Inh (PAK6) | %Inh (PAK7) | %Inh (PCTK1)
20 | CN1CCN(CCCNc2nccc(-c3c(-c4ccc(F)cc4)nn4cc(C(N)=O)ccc34)n2)CC1 [GW622475] | 9% | 70% | 19% | 26% | 22% | 34% | 0% | 7% | 24% | 6%
21 | CC(=O)c1c(-c2ccncc2)[nH]c(-c2ccncc2)c1C [GW493036] | 8% | 18% | 3% | 15% | 19% | 20% | 0% | 2% | 0% | 4%
22 | Cc1cccc2c(-c3ccncc3)c(-c3ccc(F)cc3)nn12.Cl [GW461487] | 10% | 65% | 0% | 24% | 8% | 100% | 0% | 0% | 0% | 0%
23 | CCN1CCN(CCCC(=O)Nc2n[nH]c3nc(-c4ccc(O)cc4)c(Br)cc23)CC1 [SB-731579] | 3% | 0% | 0% | 0% | 33% | 36% | 61% | 0% | 7% | 56%
24 | Nc1nccc(-c2ccc3c(N)n[nH]c3c2)n1 [GSK1034945] | 17% | 33% | 6% | 18% | 11% | 7% | 0% | 0% | 2% | 0%
25 | COc1ccc(Nc2nccc(N3CCC(NC(=O)c4cccc(C#N)c4)C3)n2)cc1 (stereo not shown) [GSK1379730] | 0% | 0% | 0% | 0% | 0% | 24% | 0% | 0% | 0% | 3%
26 | CCn1c(-c2nonc2N)nc2cncc(CNC3CCNCC3)c21.Cl [SB-747651] | 31% | 18% | 4% | 0% | 51% | 45% | 0% | 2% | 0% | 8%
27 | CC(=O)Nc1ccc(-c2cc3ncnc(SCC(=O)O)c3s2)cc1 | 0% | 0% | 7% | 0% | 0% | 0% | 0% | 0% | 8% | 28%
28 | Cn1ccc2ncnc(Oc3ccc(NC(=O)Nc4cccc(C(F)(F)F)c4)c(F)c3)c21 | 0% | 18% | 0% | 14% | 12% | 0% | 6% | 0% | 0% | 0%
29 | Cn1cc(-c2cccc3c(N)c(C(N)=O)nnc23)cn1 | 9% | 20% | 24% | 0% | 2% | 44% | 1% | 13% | 18% | 6%
30 | Cc1ccc(CC(=O)N2CCc3cc(-c4cn(C)c5ncnc(N)c45)ccc32)cc1 [GSK2634758] | 13% | 1% | 0% | 0% | 0% | 49% | 0% | 100% | 0% | 0%
31 | C[C@@H](Oc1cc(-n2cnc3ccc(-c4ccncc4)cc32)sc1C(N)=O)c1ccccc1Cl [GSK483724] | 13% | 49% | 11% | 8% | 29% | 21% | 44% | 13% | 10% | 7%
32 | NC(=O)Nc1sc(-c2ccc(F)cc2)cc1C(N)=O [GW789449] | 14% | 0% | 16% | 0% | 4% | 24% | 11% | 12% | 1% | 0%
33 | COc1cc2nccc(Nc3ccc(Oc4ccccc4)cc3)c2cc1OC.Cl [GI261656] | 5% | 0% | 0% | 0% | 0% | 0% | 0% | 0% | 3% | 0%
34 | FC(F)(F)c1cc(Br)cc(Nc2nccc(-c3cnn4ncccc34)n2)c1 [GW810578] | 0% | 0% | 2% | 11% | 45% | 27% | 22% | 20% | 6% | 3%
35 | CCn1c(-c2nonc2N)nc2cncc(Br)c21 [SB-738004] | 37% | 22% | 0% | 0% | 16% | 1% | 7% | 15% | 32% | 0%
36 | O=C1NCCc2[nH]c(-c3ccncc3)cc21 | 45% | 22% | 3% | 38% | 40% | 42% | 14% | 17% | 0% | 0%
37 | C[C@@H]1CCN(C(=O)N2CCCC2)C[C@@H]1N(C)c1ncnc2[nH]ccc12 | 18% | 0% | 11% | 0% | 0% | 25% | 0% | 0% | 3% | 5%
